Usually AC50 stands for the concentration giving half of the maximal activity seen.

Where “and” joins values, the source holds several entries; their conditions need not be identical. Equal entries are not always repeated. Results filed as inconclusive are left out. More than one record can exist for a structure, and the calls need not agree. Calls of active or inactive are those of the source. How the source made its calls: active means hit-call score of the fitted dose curve at least 0.9, where 1 is the maximum; inconclusive means response in the unintended direction; inactive means score below 0.9.

Experimental findings from PubChem BioAssay (EPA / NIEHS) are described below.

In test [1] the target is rat Neurokinin-3 Receptor (NK3), Tacr3 (gene 24808) (UniProt P16177). Put plainly: NVS_GPCR_rNK3: NovaScreen (NVS) G Protein-Coupled Receptor Assay for rat Neurokinin-3 Receptor (NK3) (AID 2283310). The procedure, abridged:
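Filter-based radioligand displacement on rat cortex membrane preparations, read by scintillation 2 h post-dose. Chemicals first tested in duplicate at 25 uM; actives followed up in concentration series with a 50 uM maximum.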

In test [2] the target is rat Vasopressin 1 Receptor (V1), Avpr1a (gene 25107) (UniProt P30560). Briefly: NVS_GPCR_rV1: NovaScreen (NVS) G Protein-Coupled Receptor Assay for rat Vasopressin 1 Receptor (V1) (AID 2283316). An outline of the steps: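 Concentration-response up to 50 uM for chemicals passing a threshold such as 30% inhibition in an initial duplicate 25 uM screen. Displacement of radioligand from rat liver membranes measured after 1.5 h by filtration and scintillation.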

In test [3] the target is rat Opioid Receptor, Non-selective Binding, Oprm1 (gene 25601) (UniProt P33535). Put plainly: NVS_GPCR_rOpiate_NonSelective: NovaScreen (NVS) G Protein-Coupled Receptor Assay for rat Opioid Receptor, Non-selective Binding (AID 2283318). The procedure:
NVS_GPCR_rOpiate_NonSelective is a biochemical, single-readout assay that uses extracted gene-proteins from Rat forebrain membranes in a tissue-based cell-free assay. Measurements were taken 1.5 hours after chemical dosing in a 48-well plate.NVS_GPCR_rOpiate_NonSelective is one of one assay component(s) measured or calculated from the NVS_GPCR_rOpiate_NonSelective assay. It is designed to make measurements of radioligand binding, a form of binding reporter, as detected with scintillation counting signals by Filter-based radiodetection technology.Data from the assay component NVS_GPCR_rOpiate_NonSelective was analyzed into 1 assay endpoint. This assay endpoint, NVS_GPCR_rOpiate_NonSelective, was analyzed in the positive analysis fitting direction relative to DMSO as the negative control and baseline of activity. Using a type of binding reporter, loss-of-signal activity can be used to understand changes in the binding as they relate to the gene Oprm1. Furthermore, this assay endpoint can be referred to as a primary readout, because the performed assay has only produced 1 assay endpoint. To generalize the intended target to other relatable targets, this assay endpoint is annotated to the gpcr intended target family, where the subfamily is rhodopsin-like receptor. […]

Test [4] addresses bovine Gamma-Aminobutyric Acid Type A Receptor BDZ, alpha 5 site (GABARa5), GABRA5 (gene 523515) (UniProt Q08E50). Put plainly: NVS_LGIC_bGABARa5: NovaScreen (NVS) Ligand-Gated Ion Channel Assay for bovine Gamma-Aminobutyric Acid Type A Receptor BDZ, alpha 5 site (GABARa5) (AID 2283323). An outline of the steps:
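Tested first in duplicate at a single 25 uM, with hits re-run in concentration series to a 50 uM maximum. Bovine hippocampal membranes; specific radioligand displacement measured by filter scintillation counting 1 hr post-dose.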

rat Opioid Receptor, Non-selective Binding, Oprm1 (gene 25601), sequence (P33535 whole entry, looked up): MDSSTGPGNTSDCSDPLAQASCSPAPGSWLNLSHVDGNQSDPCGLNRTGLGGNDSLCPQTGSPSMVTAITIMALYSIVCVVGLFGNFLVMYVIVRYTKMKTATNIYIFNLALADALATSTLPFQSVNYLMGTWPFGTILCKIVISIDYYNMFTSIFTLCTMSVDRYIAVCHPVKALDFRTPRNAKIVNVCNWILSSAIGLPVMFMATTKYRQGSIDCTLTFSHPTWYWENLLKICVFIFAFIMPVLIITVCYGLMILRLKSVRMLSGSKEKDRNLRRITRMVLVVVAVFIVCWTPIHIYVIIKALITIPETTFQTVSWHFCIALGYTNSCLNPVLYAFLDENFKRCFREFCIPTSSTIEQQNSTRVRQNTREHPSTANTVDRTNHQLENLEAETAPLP
rat Neurokinin-3 Receptor (NK3), Tacr3 (gene 24808), sequence (P16177 whole entry, looked up): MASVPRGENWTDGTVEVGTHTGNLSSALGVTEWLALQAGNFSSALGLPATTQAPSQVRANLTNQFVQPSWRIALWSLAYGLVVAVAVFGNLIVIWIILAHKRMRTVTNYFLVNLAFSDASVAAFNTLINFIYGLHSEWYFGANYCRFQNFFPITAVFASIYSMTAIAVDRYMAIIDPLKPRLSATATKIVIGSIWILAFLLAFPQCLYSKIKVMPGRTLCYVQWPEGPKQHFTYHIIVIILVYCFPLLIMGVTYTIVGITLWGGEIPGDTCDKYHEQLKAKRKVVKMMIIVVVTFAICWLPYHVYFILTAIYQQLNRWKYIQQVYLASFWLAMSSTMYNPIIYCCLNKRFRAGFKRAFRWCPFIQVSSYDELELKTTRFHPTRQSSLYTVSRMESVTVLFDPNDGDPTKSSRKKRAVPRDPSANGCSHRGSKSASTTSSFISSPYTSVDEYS
rat Vasopressin 1 Receptor (V1), Avpr1a (gene 25107), sequence (P30560 whole entry, looked up): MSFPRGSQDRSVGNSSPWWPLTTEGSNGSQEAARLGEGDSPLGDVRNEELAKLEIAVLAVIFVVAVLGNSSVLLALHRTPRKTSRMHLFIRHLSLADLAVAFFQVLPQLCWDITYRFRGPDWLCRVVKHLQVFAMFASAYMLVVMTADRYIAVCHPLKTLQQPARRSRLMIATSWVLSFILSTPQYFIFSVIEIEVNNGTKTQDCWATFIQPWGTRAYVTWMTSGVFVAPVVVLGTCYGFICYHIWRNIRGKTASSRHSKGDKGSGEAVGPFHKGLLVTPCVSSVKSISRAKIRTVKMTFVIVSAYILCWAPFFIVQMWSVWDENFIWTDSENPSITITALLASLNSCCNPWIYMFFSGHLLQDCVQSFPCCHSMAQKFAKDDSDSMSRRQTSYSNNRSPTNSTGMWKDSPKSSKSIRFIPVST
bovine Gamma-Aminobutyric Acid Type A Receptor BDZ, alpha 5 site (GABARa5), GABRA5 (gene 523515), sequence (Q08E50 whole entry, looked up): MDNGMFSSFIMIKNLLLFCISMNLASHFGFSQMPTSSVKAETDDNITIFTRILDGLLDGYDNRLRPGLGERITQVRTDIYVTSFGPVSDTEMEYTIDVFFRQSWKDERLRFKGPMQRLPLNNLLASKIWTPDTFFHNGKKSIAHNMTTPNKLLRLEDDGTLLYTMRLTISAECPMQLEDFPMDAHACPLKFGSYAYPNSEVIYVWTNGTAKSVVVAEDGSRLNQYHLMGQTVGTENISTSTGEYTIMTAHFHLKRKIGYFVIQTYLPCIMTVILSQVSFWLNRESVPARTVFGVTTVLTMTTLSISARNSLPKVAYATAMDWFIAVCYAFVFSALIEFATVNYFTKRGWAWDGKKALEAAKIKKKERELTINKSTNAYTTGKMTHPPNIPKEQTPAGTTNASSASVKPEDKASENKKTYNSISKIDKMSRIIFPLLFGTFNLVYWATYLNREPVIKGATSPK

With `S=C([S-])NCCNC(=S)[S-].[Mn+2]`, the outcome in test [1] was inactive.
`S=C(S)NCCNC(=S)S.[Mn+2].[S-]C([S-])=NCCN=C([S-])[S-].[Zn+2]`: the call in test [1] and in test [2] was inactive.
Turning to `N#CSCSc1nc2ccccc2s1`, the AC50 in test [2] is 2.34 µM (active).
Turning to `CC(C)(c1ccc(O)cc1)c1ccc(O)cc1`, in test [3], the AC50 is 25.4 µM (active) and 17.6 µM (active).
Same read-out and setting: for `C=CCOC(Cn1ccnc1)c1ccc(Cl)cc1Cl` (configuration not stated) the value was 9.36 µM (active).
`Oc1ccc(C(c2ccc(O)cc2)C(Cl)(Cl)Cl)cc1`: the result in test [4] was inactive.
